For some of these results: Results with a measured potency or affinity are listed apart.

What all share (design): scale not given: direction of the effect not stated beside the values
In experiment [1] the target is Protein translocase subunit SecA (Escherichia coli (strain K12)) (UniProt P10408). The experiment is described as follows: Assay to Identify E. coli SecA ATPase Inhibitors. To be noted: 30 µM. In kind it is functional.
Experiment [2] has as its target T1, Ubiquitin-activating enzyme e1, putative (Leishmania donovani (strain BPK282A1)) (UniProt E9BSI1).
T1 sequence (whole entry): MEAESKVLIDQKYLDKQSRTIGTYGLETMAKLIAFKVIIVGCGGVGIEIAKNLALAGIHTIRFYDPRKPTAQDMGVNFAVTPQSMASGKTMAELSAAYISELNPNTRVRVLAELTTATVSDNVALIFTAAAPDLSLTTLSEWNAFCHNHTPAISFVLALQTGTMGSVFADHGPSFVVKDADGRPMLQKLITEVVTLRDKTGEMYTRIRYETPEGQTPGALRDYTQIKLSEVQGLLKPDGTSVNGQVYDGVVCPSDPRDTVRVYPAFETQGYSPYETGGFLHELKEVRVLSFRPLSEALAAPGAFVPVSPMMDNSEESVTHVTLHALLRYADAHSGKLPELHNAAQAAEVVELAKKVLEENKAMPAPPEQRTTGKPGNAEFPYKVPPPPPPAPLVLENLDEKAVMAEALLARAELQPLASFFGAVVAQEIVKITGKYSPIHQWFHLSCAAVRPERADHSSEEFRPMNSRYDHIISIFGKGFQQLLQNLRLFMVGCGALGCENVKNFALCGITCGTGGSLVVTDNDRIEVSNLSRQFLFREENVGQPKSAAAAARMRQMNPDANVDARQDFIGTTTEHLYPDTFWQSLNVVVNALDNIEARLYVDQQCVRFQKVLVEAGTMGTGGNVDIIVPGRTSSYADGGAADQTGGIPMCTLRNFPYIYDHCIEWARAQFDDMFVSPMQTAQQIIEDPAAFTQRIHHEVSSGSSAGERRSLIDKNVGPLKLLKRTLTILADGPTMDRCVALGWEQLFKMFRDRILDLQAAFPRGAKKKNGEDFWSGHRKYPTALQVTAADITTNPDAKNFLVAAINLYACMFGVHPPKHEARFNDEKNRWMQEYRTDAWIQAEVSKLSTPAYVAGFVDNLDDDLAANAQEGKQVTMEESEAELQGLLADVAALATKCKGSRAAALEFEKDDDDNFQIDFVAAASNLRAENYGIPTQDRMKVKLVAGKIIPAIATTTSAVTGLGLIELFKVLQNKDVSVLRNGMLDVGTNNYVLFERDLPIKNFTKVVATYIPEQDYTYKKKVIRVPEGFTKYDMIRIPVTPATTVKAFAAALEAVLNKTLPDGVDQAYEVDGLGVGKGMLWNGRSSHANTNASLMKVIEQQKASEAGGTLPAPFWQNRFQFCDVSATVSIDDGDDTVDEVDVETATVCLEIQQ
The experiment is described as follows: Leishmania donovani Ubiquitin Activating Enzyme (LdE1). In kind it is functional. To be noted: 30 µM.

Experiment [3] has as its target AMP-activated protein kinase, AMPK (Homo sapiens) (UniProt P54646+O43741+P54619+Q9UGJ0+Q9Y478+Q13131+Q9UGI9). Kind of experiment: AMP-dependent Kinase enzyme assay. An in vitro enzyme assay that detects ADP turnover that is directly proportional to AMPK activity. This uses naive AMPK that is activated during the assay with MK-8722. In kind it is functional. The note with it: 30 µM.

Experiment [4] concerns the target Sialic acid-binding Ig-like lectin 9 (Homo sapiens) (UniProt Q9Y336). The experiment is described as follows: Hs-Siglec9 ALPHAscreen SOP 20170721. The note with it: 10 µM. A general note: Alpha assays give light when donor and acceptor beads are brought close together.
Experiment [5] has as its system Trypanosoma cruzi. The experiment is described as follows: Trypanosoma cruzi phosphomannomutase and mannose-1-phosphate guanylyltransferase assay. In kind it is functional. To be noted: 10 µM.
Experiment [6] has as its target T2, Arginase-2, mitochondrial (Homo sapiens) (UniProt P78540).
T2 sequence (whole entry): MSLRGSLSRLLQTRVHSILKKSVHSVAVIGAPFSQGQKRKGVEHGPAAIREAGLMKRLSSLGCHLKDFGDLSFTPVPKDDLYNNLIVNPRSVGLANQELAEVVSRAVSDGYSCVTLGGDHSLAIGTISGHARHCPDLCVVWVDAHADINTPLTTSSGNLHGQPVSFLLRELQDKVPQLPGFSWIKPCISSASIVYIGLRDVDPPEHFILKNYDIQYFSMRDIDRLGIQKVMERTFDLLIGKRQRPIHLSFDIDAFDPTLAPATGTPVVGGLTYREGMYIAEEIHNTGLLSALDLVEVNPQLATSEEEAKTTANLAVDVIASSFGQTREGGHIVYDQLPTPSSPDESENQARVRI
Kind of experiment: in vitro enzyme assay to detect the production of urea directly proportional to the activity of Arginase II. Further: in the data most compounds retested in dose-response had high values. The class given is functional. To be noted: 33.3 µM.

Experiment [7] has as its target T3, Proteasome subunit beta (Trypanosoma cruzi) (UniProt O96673).
T3 sequence (whole entry): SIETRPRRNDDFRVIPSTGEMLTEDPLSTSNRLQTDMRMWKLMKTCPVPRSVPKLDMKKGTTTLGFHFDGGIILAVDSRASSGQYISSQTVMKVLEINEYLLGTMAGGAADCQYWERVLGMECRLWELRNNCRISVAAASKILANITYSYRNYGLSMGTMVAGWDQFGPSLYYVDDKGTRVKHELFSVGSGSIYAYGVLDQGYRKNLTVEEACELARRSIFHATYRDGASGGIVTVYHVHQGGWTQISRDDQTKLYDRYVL
Kind of experiment: Trypanosoma cruzi proteasome chymotrypsin-like activity (TcProtChymo) assay. Further: in the data most compounds retested in dose-response had high values. The class given is functional. The note with it: 9.37 µM.

The species named for experiment [8] is Homo sapiens. Kind of experiment: To identify inhibition of the IFN signalling (Jak-Stat) pathway via expression of an eGFP reporter gene under the control of an IFN-stimulated response element (ISRE) containing MxA promoter. The class given is functional. To be noted: 30 µM. (A reporter such as luciferase makes a cellular process visible.)
Experiment [9] has as its target T4, Tyrosyl-tRNA synthetase, putative (Trypanosoma cruzi (strain CL Brener)) (UniProt Q4DSP6).
T4 sequence (whole entry): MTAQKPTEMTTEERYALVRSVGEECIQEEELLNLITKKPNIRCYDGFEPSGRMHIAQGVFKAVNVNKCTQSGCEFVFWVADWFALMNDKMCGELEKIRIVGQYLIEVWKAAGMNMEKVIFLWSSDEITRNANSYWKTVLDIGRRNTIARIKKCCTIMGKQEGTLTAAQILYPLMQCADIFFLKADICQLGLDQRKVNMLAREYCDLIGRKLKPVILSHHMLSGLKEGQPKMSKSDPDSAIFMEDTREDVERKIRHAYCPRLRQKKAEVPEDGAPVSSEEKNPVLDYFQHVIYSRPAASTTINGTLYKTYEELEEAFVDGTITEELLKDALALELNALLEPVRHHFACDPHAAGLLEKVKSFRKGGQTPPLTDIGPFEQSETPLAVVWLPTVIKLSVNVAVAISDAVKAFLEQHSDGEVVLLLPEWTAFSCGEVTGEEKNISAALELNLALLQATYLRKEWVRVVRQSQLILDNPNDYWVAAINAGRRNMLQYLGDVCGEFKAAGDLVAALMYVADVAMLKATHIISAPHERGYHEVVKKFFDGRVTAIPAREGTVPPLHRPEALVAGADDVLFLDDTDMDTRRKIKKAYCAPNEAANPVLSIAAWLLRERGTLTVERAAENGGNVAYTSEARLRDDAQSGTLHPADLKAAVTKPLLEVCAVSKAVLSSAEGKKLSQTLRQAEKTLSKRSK
Kind of experiment: Trypanosoma cruzi tyrosyl tRNA synthetase (TcYRS) _High Tyrosine SOP. Further: in the data most compounds retested in dose-response had high values. To be noted: 30 µM. In kind it is functional.

Experiment [10] has as its target T4, Tyrosyl-tRNA synthetase, putative (Trypanosoma cruzi (strain CL Brener)). Kind of experiment: Trypanosoma cruzi tyrosyl tRNA synthetase (TcYRS) SOP. In kind it is functional. To be noted: 30 µM.
In experiment [11] the target is Chromo domain-containing protein 1 (Saccharomyces cerevisiae (strain ATCC 204508 / S288c) (Baker's yeast)) (UniProt P32657). The experiment is described as follows: ScCHD-1 Enzyme Inhibition Assay. Further: in the data most compounds retested in dose-response had high values. The note with it: 30 µM. The class given is functional.
Sequence of Chromo domain-containing protein 1 (Saccharomyces cerevisiae (strain ATCC 204508 / S288c) (Baker's yeast)) (P32657 whole entry, the tested form may be a part): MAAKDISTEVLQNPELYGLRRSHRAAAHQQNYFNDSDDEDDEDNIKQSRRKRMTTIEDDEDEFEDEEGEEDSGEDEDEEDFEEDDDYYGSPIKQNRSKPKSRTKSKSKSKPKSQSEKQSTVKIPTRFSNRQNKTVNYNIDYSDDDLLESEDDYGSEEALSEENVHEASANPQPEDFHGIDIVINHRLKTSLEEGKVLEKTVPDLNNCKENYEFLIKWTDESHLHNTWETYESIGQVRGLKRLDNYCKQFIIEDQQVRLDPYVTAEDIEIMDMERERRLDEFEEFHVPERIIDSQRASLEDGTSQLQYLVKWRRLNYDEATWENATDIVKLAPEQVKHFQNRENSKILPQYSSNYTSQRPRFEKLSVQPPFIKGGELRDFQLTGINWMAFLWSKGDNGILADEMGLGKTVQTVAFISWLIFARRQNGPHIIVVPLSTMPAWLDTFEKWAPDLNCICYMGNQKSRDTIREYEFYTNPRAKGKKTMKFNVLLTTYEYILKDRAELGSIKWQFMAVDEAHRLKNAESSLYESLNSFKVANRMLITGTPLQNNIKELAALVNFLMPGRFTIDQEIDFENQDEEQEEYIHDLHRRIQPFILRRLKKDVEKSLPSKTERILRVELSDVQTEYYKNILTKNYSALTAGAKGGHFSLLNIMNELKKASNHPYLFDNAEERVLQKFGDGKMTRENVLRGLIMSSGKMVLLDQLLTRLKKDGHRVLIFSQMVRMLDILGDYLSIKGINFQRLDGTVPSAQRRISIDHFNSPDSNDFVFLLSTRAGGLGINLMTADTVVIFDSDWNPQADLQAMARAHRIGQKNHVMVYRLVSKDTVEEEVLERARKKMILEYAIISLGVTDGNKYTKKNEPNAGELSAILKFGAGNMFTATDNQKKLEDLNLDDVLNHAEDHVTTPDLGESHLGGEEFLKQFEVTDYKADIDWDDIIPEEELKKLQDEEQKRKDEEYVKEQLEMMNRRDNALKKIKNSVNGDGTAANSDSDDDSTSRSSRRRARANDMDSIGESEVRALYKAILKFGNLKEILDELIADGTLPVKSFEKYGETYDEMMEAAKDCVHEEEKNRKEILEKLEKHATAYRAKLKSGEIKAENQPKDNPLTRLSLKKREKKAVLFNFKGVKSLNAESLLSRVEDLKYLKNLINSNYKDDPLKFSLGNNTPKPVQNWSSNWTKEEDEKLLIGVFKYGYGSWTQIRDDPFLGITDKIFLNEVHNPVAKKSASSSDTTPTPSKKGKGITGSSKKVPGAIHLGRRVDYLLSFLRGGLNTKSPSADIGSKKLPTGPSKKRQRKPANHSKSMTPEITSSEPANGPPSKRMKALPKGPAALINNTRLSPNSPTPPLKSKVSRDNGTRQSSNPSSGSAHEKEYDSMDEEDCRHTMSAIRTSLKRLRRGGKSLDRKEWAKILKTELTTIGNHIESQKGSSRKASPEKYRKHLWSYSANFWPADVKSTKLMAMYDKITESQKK

Sequence of Protein translocase subunit SecA (Escherichia coli (strain K12)) (P10408 whole entry): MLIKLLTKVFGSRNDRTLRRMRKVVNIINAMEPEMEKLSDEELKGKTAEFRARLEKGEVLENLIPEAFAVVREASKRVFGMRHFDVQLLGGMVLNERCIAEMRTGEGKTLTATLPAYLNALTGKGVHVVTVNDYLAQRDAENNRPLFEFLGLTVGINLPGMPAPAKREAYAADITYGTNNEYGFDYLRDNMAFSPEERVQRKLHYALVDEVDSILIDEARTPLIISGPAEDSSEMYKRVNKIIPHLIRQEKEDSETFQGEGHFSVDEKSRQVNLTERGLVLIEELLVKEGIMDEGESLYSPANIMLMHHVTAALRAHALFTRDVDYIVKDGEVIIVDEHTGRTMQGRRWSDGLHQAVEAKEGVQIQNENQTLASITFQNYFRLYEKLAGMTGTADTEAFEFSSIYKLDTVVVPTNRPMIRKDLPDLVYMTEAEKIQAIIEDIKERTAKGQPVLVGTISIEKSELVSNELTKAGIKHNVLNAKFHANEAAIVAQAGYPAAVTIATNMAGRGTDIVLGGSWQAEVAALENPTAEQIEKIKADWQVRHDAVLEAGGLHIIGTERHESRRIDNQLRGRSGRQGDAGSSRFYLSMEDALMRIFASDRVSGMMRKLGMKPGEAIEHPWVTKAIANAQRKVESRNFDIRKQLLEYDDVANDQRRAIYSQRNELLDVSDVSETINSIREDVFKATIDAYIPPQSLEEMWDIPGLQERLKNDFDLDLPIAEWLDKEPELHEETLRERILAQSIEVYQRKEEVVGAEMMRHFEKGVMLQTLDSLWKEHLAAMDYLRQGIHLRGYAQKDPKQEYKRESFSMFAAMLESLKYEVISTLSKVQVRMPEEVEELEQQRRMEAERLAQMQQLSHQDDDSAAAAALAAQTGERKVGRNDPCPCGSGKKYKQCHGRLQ
Sequence of Sialic acid-binding Ig-like lectin 9 (Homo sapiens) (Q9Y336 whole entry): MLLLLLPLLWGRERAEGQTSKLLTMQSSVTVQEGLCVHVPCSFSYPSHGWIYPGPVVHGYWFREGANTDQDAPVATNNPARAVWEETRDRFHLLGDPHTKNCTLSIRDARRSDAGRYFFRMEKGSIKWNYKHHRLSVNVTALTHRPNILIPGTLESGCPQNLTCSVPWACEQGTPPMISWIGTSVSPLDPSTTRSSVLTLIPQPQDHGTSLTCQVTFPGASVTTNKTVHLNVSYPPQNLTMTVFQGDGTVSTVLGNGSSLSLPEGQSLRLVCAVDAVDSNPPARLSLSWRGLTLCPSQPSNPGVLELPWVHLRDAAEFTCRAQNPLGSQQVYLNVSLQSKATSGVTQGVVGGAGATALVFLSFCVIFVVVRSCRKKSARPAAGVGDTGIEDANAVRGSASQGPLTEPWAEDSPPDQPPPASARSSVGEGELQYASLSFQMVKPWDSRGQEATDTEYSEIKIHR

`CN(CCCNc1cc(N2CCCC2CO)ncn1)S(C)(=O)=O` (stereo unspecified): the Percent Effect in [1] was -2.02%; in experiment [2], 8.22%; in [3], -20.8%; in [4], 7.67%; in [5], -1.96%; in [6], 1.82%. Moreover, the Percent Effect in experiment [7] is 16.3%; in experiment [8], 8.58%; in experiment [9], 2.15%; in [10] it was 7.5%; in [11], -5.59%.
For the compound `COc1c(C2CCCN2Cc2csc(C(C)C)n2)c(C)nn1C` (stereo unspecified), the Percent Effect in experiment [1] was -0.655%; in experiment [2], 18.2%; in [3] it was -4.6%; in experiment [4] it was -3.17%; in experiment [5], -8.99%; in [6], 4.63%. The Percent Effect in experiment [7] is 17.6%; in experiment [8], 37.8%; in [9], 1.94%; in experiment [10] it was 2.44%; in experiment [11], -7.12%.
Take `Cc1ccc(-c2nnc(CN3CCc4cnc(C)nc4C3)o2)cc1`: the Percent Effect was -4.56% in experiment [1]; 0% in experiment [2]; -17.5% in experiment [3]; 15.5% in experiment [4]; 11.2% in experiment [5]; -13.9% in experiment [6]. Besides, the Percent Effect in experiment [7] was 10.4%; in experiment [8], 15.6%; in experiment [9], 18.8%; in [10], 30.5%; in experiment [11] it was -10.7%.
`N#Cc1ccc(CNC(=O)NC2CCN(CC(F)F)CC2)cc1`: the Percent Effect is -5.31% in [1]; 2.7% in experiment [2]; 0.0143% in [3]; 20.2% in [4]; 10.8% in [5]; -2.23% in experiment [6]. Further, the Percent Effect was 12.3% in experiment [7]; 8.62% in experiment [8]; 4.3% in [9]; 16.1% in experiment [10]; -4.65% in experiment [11].
Take `Cc1nc(Nc2ncccn2)cc(C2CCCN2CC(C)C)n1` (stereo unspecified): the Percent Effect in experiment [1] is -6.07%; in experiment [2] it was 5.33%; in [3] it was 4.6%; in [4], -0.413%; in experiment [5] it was -1.38%; in experiment [6], -2.56%. In addition, the Percent Effect is -1.5% in [7]; 0.824% in experiment [8]; 2.13% in experiment [9]; 6.41% in experiment [10]; -1.78% in experiment [11].
For the compound `CNc1cc2c(nn1)CCN(C(=O)c1cc(F)cc(F)c1)C2`, the Percent Effect is -4.7% in experiment [1]; 10.4% in experiment [2]; 2.19% in experiment [3]; 3.45% in experiment [4]; 2.84% in experiment [5]; -3.16% in experiment [6]. Further, the Percent Effect was 6.06% in [7]; 3.72% in [8]; 6.67% in experiment [9]; 9.41% in [10]; -21.1% in experiment [11].
In the case of `CC(C)c1noc(C(C)N2CCN(Cc3ccsc3)CC2)n1` (stereo unspecified), the Percent Effect was -4.95% in experiment [1]; 7.89% in experiment [2]; -4.06% in experiment [3]; -4.87% in experiment [4]; -3.46% in experiment [5]; 3.6% in [6]. For the same compound, the Percent Effect is -2.45% in experiment [7]; -18.3% in experiment [8]; 4.43% in [9]; 3.7% in [10]; 4.12% in [11].
Regarding `Cc1cccc(C(=O)N(C)Cc2cc(Br)cs2)n1`, the Percent Effect in experiment [1] is -6.38%; in experiment [2], 5.26%; in experiment [3], 7.43%; in experiment [4] it was 4.27%; in experiment [5] it was 4.77%; in experiment [6], 0%. Moreover, the Percent Effect in experiment [7] was 12.8%; in experiment [8], -26.6%; in experiment [9] it was 4.25%; in experiment [10], 7.79%; in [11], 0.914%.
Turning to `O=S(=O)(c1cccnc1)N1CCN(CCn2ccnc2)CC1`, the Percent Effect is -4.58% in experiment [1]; 5.48% in [2]; -1.26% in [3]; 0.536% in [4]; -8.81% in experiment [5]; -0.455% in [6]. Also, the Percent Effect in experiment [7] was 11.7%; in experiment [8], -0.863%; in [9] it was 5.38%; in experiment [10], 12.5%; in [11] it was -5.5%.
With `COCCN1CCCC(c2nc3c([nH]2)CC(C)(C)CNC3=O)C1` (stereo unspecified), the Percent Effect was 0.299% in experiment [1]; 5.41% in experiment [2]; -1.1% in experiment [3]; 13.4% in experiment [4]; 2.32% in experiment [5]; 25.2% in experiment [6]. The Percent Effect in [7] worked out at 12.4%; in [8], 10.5%; in [9], 5.82%; in experiment [10], 9.76%; in [11] it was 0.619%.
Take `CC(C)C(=O)N1CCN(C(=O)c2cc(C(C)C)on2)[C@H]2CS(=O)(=O)C[C@H]21`: the Percent Effect is -2.71% in experiment [1]; 18.1% in [2]; -7.12% in experiment [3]; 11.2% in [4]; 3.4% in experiment [5]; 7.06% in experiment [6]. Further, the Percent Effect in experiment [7] was 17.5%; in experiment [8] it was 13.2%; in [9] it was 0%; in experiment [10], 7.69%; in [11], -5.25%.

The values above are taken from ChEMBL document CHEMBL3988442, “University of Dundee, Small-Polar-MMV Screening Library” (2021).
